From PubChem BioAssay
D1 agonist = activates the human D1 dopamine receptor; activation, % at 2 µM; hit rate 1% among 360,000; HEK293 T-REx D1 cells, calcium flux, agonist mode; P21728; also: 0% is about no effect
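Agonism was scored from calcium flux recorded over 180 s (1 read/s) after pintool compound addition, following a 10-cycle baseline. Cells were inducible force-coupled HEK293 TREx D1, plated overnight at 30 C and loaded with no-wash calcium dye.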
TRHR agonist = agonists of human TRH receptor. P34981. TRHR cells, calcium flux fluo-8, FDSS agonist mode. activation, % at 2 µM. hit rate 0.18% among 360,000; also: 0% is about no effect
Target sequence (P34981 whole entry, looked up): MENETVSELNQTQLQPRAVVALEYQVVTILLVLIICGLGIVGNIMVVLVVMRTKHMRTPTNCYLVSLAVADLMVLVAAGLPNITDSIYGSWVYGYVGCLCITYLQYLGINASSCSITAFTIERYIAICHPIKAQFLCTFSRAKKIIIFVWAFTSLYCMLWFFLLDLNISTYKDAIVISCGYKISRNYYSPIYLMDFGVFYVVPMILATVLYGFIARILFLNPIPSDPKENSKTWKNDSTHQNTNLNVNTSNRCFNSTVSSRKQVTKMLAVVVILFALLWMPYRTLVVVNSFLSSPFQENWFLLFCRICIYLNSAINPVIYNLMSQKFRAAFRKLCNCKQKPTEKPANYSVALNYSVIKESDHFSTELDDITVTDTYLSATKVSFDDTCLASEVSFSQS
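In this calcium-flux screen, cells bearing human TRHR are dye-loaded with fluo-8, baselined for 10 cycles, then exposed to library compounds; positive kinetic calcium responses during the agonist phase mark hits, with TRH as control.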
D1 PAM = potentiators of human D1 dopamine receptor; HEK293 TREx D1 cells, calcium flux, dopamine EC20 potentiation; hit rate 0.036% among 360,000; AID 504651; potentiation, % at 10 µM; in the data active = potentiation above about 30%; also: 0% is about no effect
TRHR PAM = TRH receptor (human) allosteric enhancement. hit rate 0.66% among 360,000. P34981. enhancement, % at 2 µM. TRHR cells, fluo-8 calcium fluorescence, EC20 TRH enhancement; in the data active = enhancement above about 30%; also: 0% is about no effect
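Enhancer read-out: after compound pinning and an initial kinetic agonist-mode read, an EC20 of TRH (10 nM final) was injected and fluo-8 calcium signal (Ex 480/Em 530) followed at 1 s/cycle for 100 cycles in TRHR-expressing cells.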
D1 antagonist = antagonists of human D1 dopamine receptor; AID 504652; HEK293 TREx D1 cells, calcium flux, dopamine EC80; active compounds read low; P21728; hit rate 3.2% among 360,000; activity change, negative = inhibition, % at 10 µM; in the data active = activity change below about -30%; also: % is scaled to controls: 0 for no effect and ±100 for the full control effect
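After overnight tetracycline induction at 30 C, force-coupled D1 HEK293 cells took up a no-wash calcium dye at room temperature. Compounds were added and monitored 180 s, and the response to EC80 dopamine was then recorded.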
Numbers without * were called inactive; · = not tested or not shown. Shown are actives, neighbours in structure and some others; about 4.7% of the full set was active somewhere. Rule as the data show it, unless noted: active = activation above about 30%; inactive = the rest.

SMILES	D1 agonist	TRHR agonist	D1 PAM	TRHR PAM	D1 antagonist
Cc1ccc2c(c1)N(S(=O)(=O)c1ccc(F)cc1)C(C(C)(C)C)CO2 (configuration not stated)	6.2	0.5	7.8	-0.7	-40.4*
Cc1ccc(-c2nnc3ccccc3c2C(=O)Nc2ccccc2F)cc1	0.7	-0.2	-6.0	-2.3	0.9
Cc1nc2ccccc2n1CCc1nc2c3ccccc3nc(SCC(=O)Nc3ccc(C(C)C)cc3)n2n1	3.2	0.1	-3.8	4.7	-20.5
CCn1cc(/C=C/c2cc[n+](C)cc2)c2ccccc21	69.1*	-1.0	-6.9	8.3	-9.2
COc1cc(NC(=O)CSc2ccc3c(c2)OCCO3)cc(OC)c1OC	15.3	-0.6	-2.3	-3.7	-35.9*
CCOc1ccc(N(CC(=O)Nc2cccc(F)c2)S(=O)(=O)c2c(C)noc2C)cc1	4.6	0.7	-4.1	6.9	-34.3*
CN1/C(=C\C(=S)NC(=O)c2cccc(Br)c2)C(C)(C)c2ccccc21	3.1	0.1	-5.6	-4.2	-69.4*
Cc1ccc2nc(-c3ccc(NC(=O)COC(=O)c4ccco4)cc3)sc2c1	3.2	0.3	-4.2	-2.2	1.4
CCCNc1nc(C)cc(-c2cc(C(=O)NCc3ccccc3)on2)n1	5.8	0.7	-1.1	0.6	-30.2*
COc1cc(/C=C(\C#N)c2nc3ccccc3[nH]2)cc(Cl)c1OCc1ccccc1Cl	0.8	1.2	-1.7	-1.6	2.8
CCN(CC)S(=O)(=O)c1ccc2c(c1)N(CC(=O)NCCCN1CCN(c3cc(Cl)ccc3C)CC1)C(=O)CO2	15.0	-0.8	-5.4	0.6	-18.4
CSc1nc(N)nc(SCC(=O)Nc2cccc(F)c2)c1C#N	19.3	-1.4	-13.3	5.3	-44.5*
Cn1cc(-c2cc3n(n2)CCC(=O)N3CCCC(=O)NCc2ccc(F)cc2)c2ccccc21	-0.2	-1.1	-3.1	-1.7	-32.7*
O=C(c1ccc(F)cc1)N1CCN(c2ccccn2)CC1	0.1	0.3	-7.9	30.2*	-10.2
Cc1cccc(N2CCN(C(=O)CCC(=O)NNc3nc4ccccc4c4nc(C)nn34)CC2C)c1 (configuration not stated)	0.5	0.8	-5.2	-1.6	-8.6
Cc1ccc(NC(=O)c2cc(N3C(=O)C=CC3=O)ccc2N2CCOCC2)cc1	3.1	3.1	-1.1	2.1	-23.8
CCOc1ccc2nc(SCC(=O)NCc3ccc(S(N)(=O)=O)cc3)sc2c1	2.1	1.2	-4.1	2.6	-14.0
COc1ccc(-c2n[nH]c3c2CN(C(=O)c2ccccc2)CC3)cc1	1.8	-0.9	-4.1	15.2	-4.6
O/C=c1\ccc2cccc3nc(C(F)(F)F)nc1c23	17.3	7.9	-8.6	-5.2	-3.6
NCC/C=C1/c2ccccc2CSc2ccccc21	21.3	2.4	-4.7	-0.2	-4.9
O=C(COC(=O)Cc1cccc(C(F)(F)F)c1)Nc1ccc2[nH]c(=O)[nH]c2c1	0.2	0.2	2.9	1.4	6.5
O=C(Oc1coc(CSc2ncccn2)cc1=O)c1ccc(Br)o1	2.2	0.3	-7.0	-0.5	-11.1
CN(C)c1ccc(CNCCC(Cc2ccccc2)c2ccco2)cc1 (configuration not stated)	47.5*	2.5	-7.0	8.0	11.3
COc1ccccc1NC(=O)CN(c1ccc(C)cc1)S(=O)(=O)c1c(C)n[nH]c1C	4.2	-0.5	-8.4	2.3	-53.5*
COc1ccc(-c2nc3c(C#N)c[nH]n3c2NC2CCCC2)c(OC)c1	0.5	-0.6	-0.1	0.0	3.5
SMILES	D1 agonist	TRHR agonist	D1 PAM	TRHR PAM	D1 antagonist
CC(C)(C)OC(=O)N1CCC2(CC1)Oc1ccc(F)cc1C(=O)C21CC(c2cccnc2)=NO1 (configuration not stated)	1.4	0.4	-3.8	-1.3	-90.6*
CCOC(=O)COc1ccc(/C=C2/C(=O)NN(c3ccc(F)cc3)C2=O)cc1OC	0.4	-0.1	8.7	38.1*	52.7
c1coc(CNC2CCCCCCC2)c1	3.3	0.5	-2.0	-0.6	-47.7*
O=C(Nc1ccc(F)cc1)c1ccc2c(=O)n3c(nc2c1)CCCCC3	3.5	0.3	-11.4	-13.7	-5.8
CC1=CC(C)(C)N(C(=O)CN2C(=O)CCC2=O)c2ccccc21	1.5	0.5	-1.4	-5.0	-37.7*
Cc1cccc(Nc2nc(-c3c(C)nc4ccccn34)cs2)c1	7.9	-0.8	-2.1	5.4	-45.5*
CCN(CC)C(=O)C1CCN(S(=O)(=O)c2ccc3oc4ccccc4c3c2)CC1	7.2	-0.3	2.4	-3.6	-35.5*
